# Tested on: PPARg homodimer (NR concentration 180 nM)
# Test: PBM binding z-score (relative to random genomic background probes); higher = stronger binding; sequences stand for … in GC…GCGATTGACAGCGTAGAATGAAGG
# In short: (§1)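 Regression normalization was applied to scanned fluorescence from custom Agilent 4×180K protein-binding microarrays. Before scanning, arrays were incubated 1 h with ligand-free nuclear receptor dimers, and binding was detected with antibodies against each partner (one per run). Binding z-scores use the random background probes as reference.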
row,Sequence,PBM binding z-score
1,AATACAGGGCCACTAGGCCAGAGTAGGTACGAAT,0.246
2,TCTTGTAAATCAGCAGGTTAAGAAAGCTGGCCAA,0.0187
3,ACTATTAGTTGACTTAGGGCAACCGTTACGACGC,0.51
4,CAAACTAGGTCCCGAAAGGTCAAAGTCGAATGAC,3.35
5,CGTCCACGGTCAGCAGGTCAGTGAAAGCGACGTG,0.382
6,ATCGAAAGGTCGGAGGTGAGTATACCCACCCGAA,1.66
7,GCTTACGGGTCAAAGGTTATTGCATGAATAGAAT,3.22
8,ATTCGGAGGACAAAGGTCAGAGCTACGCCAGTGA,3.33
9,GGTAGCAGGCCATTTGGGTCACTCAATGACGGGC,0.75
10,GATACAGGGTCAGCTCGAGGCCAGAGTATGGAAA,1.54
11,GCTTGTAGATCAAGGTTAAGATAGACTAAGCTAA,0.519
12,ACTATTAGATGAGACGAGGGCAACCGATAGGTTG,1.13
13,AATACAGGGTCAACGTAGGCCAGAGTACGCACAG,2.78
14,GCATGTAGGTAATACAAGGTGAAAGTCCGATTGT,0.562
15,TCTATTAGTTGACGGGCAACCGACGAGTCCGTTT,0.156
16,GCTTTTAGATCAAGGTTAAGAAAGACTAAGCTAA,0.294
17,TCGAGTAGGTTACCAATGGGGCATTCTGCTTTCT,-0.334
18,CCTAGCGGGCCAGGGTCACTCAAGCATTTCGCTT,0.563
19,GCTTGTAGATCAAGGATAAGAAAGACTAAGCTAA,-0.571
20,ATATGTAGGTTAAGGGTCATCCAGGTTGGTTCGC,4.33

row,Sequence,PBM binding z-score
1,ACAGACAGGTGAGTGAAGGTAACTCACCTGGACG,-0.03
2,CGAACTAGGTCAGAACAGGTCAGTGAAGGATGAT,1.66
3,TCCATTAGTTGAAGGGCAACCGACGAGTCCGTTT,1.13
4,CCTAGTTCGTCAAGGTCACACACGCTATAGGTAC,4.18
5,CCTATTAGTTGACCACAAGGGCAACCGAAGCTCG,1.46
6,CCTATTAGTTGACCATAAGGGCAACCGCAGCTCG,0.816
7,TCTGCTAGGTCAGTTGGTAAGCTAACGAGCTGCC,-0.393
8,GCAGACAGGTGAAACGCAGGTAACTCAAGGTGGC,-0.279
9,CCTCGGAGGACAACAGGCGGTCAGAGCTGCCAGA,-0.158
10,TCTTGTAGATCAAAAGAGGTTAAGAAAGTGCGCT,0.373
11,CCTACTGGGCCAAAAAGGTCATTGAAGCCGATAA,3.29
12,CAAACTAGGTCACGGAAGGTCAAAGTCGAATGAC,7.08
13,AGAATGAGGTTGTACGTAGATCAGGGAAGAAAGT,0.226
14,GTATCAAGGTGAATAGGTCGTTGATGAGTAGGCG,1.45
15,AGAACGAGGGCACGCTGAGATGATAGCAGAGTAG,0.5
16,AGTCAAAGTTCATCTAGATAACGTAAGATATGCT,2.62
17,CGAACTAGGTCAGAACAGGAGAGTGAAGGATGAT,0.511
18,CAAACTAGGTGACCGGAAGGTCAAAGTCCGCATG,3.59
19,ACAGACAGGTGAGTGAAGGAAACTCAGCTGGACG,-0.703
20,ATCCCAAGGTGATCGTGAGGTCGTTGATACTAAC,1.01

# Tested on: PXR:RXRa (NR concentration 270 nM, RXRa partner concentration 90 nM)
# Test: as above
# In short: as §1
row,Sequence,PBM binding z-score
1,AATACAGGGCCACTAGGCCAGAGTAGGTACGAAT,-0.239
2,TCTTGTAAATCAGCAGGTTAAGAAAGCTGGCCAA,0.477
3,ACTATTAGTTGACTTAGGGCAACCGTTACGACGC,0.554
4,CAAACTAGGTCCCGAAAGGTCAAAGTCGAATGAC,5.58
5,CGTCCACGGTCAGCAGGTCAGTGAAAGCGACGTG,0.0662
6,ATCGAAAGGTCGGAGGTGAGTATACCCACCCGAA,1.87
7,GCTTACGGGTCAAAGGTTATTGCATGAATAGAAT,6.21
8,ATTCGGAGGACAAAGGTCAGAGCTACGCCAGTGA,3.99
9,GGTAGCAGGCCATTTGGGTCACTCAATGACGGGC,0.505
10,GATACAGGGTCAGCTCGAGGCCAGAGTATGGAAA,3.47
11,GCTTGTAGATCAAGGTTAAGATAGACTAAGCTAA,0.536
12,ACTATTAGATGAGACGAGGGCAACCGATAGGTTG,0.465
13,AATACAGGGTCAACGTAGGCCAGAGTACGCACAG,5.23
14,GCATGTAGGTAATACAAGGTGAAAGTCCGATTGT,0.369
15,TCTATTAGTTGACGGGCAACCGACGAGTCCGTTT,0.38
16,GCTTTTAGATCAAGGTTAAGAAAGACTAAGCTAA,0.507
17,TCGAGTAGGTTACCAATGGGGCATTCTGCTTTCT,-0.0891
18,CCTAGCGGGCCAGGGTCACTCAAGCATTTCGCTT,2.61
19,GCTTGTAGATCAAGGATAAGAAAGACTAAGCTAA,-0.567
20,ATATGTAGGTTAAGGGTCATCCAGGTTGGTTCGC,5.87

row,Sequence,PBM binding z-score
1,ACAGACAGGTGAGTGAAGGTAACTCACCTGGACG,-0.17
2,CGAACTAGGTCAGAACAGGTCAGTGAAGGATGAT,3.32
3,TCCATTAGTTGAAGGGCAACCGACGAGTCCGTTT,1.16
4,CCTAGTTCGTCAAGGTCACACACGCTATAGGTAC,5.38
5,CCTATTAGTTGACCACAAGGGCAACCGAAGCTCG,0.841
6,CCTATTAGTTGACCATAAGGGCAACCGCAGCTCG,0.705
7,TCTGCTAGGTCAGTTGGTAAGCTAACGAGCTGCC,-0.186
8,GCAGACAGGTGAAACGCAGGTAACTCAAGGTGGC,-0.0534
9,CCTCGGAGGACAACAGGCGGTCAGAGCTGCCAGA,-0.464
10,TCTTGTAGATCAAAAGAGGTTAAGAAAGTGCGCT,2.86
11,CCTACTGGGCCAAAAAGGTCATTGAAGCCGATAA,4.73
12,CAAACTAGGTCACGGAAGGTCAAAGTCGAATGAC,6.99
13,AGAATGAGGTTGTACGTAGATCAGGGAAGAAAGT,0.252
14,GTATCAAGGTGAATAGGTCGTTGATGAGTAGGCG,0.996
15,AGAACGAGGGCACGCTGAGATGATAGCAGAGTAG,0.342
16,AGTCAAAGTTCATCTAGATAACGTAAGATATGCT,5
17,CGAACTAGGTCAGAACAGGAGAGTGAAGGATGAT,0.126
18,CAAACTAGGTGACCGGAAGGTCAAAGTCCGCATG,4.49
19,ACAGACAGGTGAGTGAAGGAAACTCAGCTGGACG,-0.793
20,ATCCCAAGGTGATCGTGAGGTCGTTGATACTAAC,2.89
